{"source": "PubChem BioAssay", "note": "Values without a mark were called inactive. No rule for the calls is given here."}
{"target": "Pantothenate synthetase (Mycobacterium tuberculosis (strain ATCC 25618 / H37Rv)) (UniProt P9WIL5)", "sequence (P9WIL5 whole entry, looked up)": "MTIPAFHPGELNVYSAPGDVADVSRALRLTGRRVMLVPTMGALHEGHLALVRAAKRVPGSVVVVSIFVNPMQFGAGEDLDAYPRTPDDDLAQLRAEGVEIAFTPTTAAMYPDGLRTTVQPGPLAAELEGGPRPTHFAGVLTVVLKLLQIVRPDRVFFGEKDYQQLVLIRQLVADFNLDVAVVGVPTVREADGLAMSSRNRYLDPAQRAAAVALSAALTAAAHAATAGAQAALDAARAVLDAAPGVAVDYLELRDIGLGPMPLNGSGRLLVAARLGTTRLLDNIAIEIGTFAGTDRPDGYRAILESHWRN", "test": "Recombinant Mtb pantothenate synthetase (PanC) inhibitors, coupled enzyme, confirmatory (AID 375);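 also: 0% = full reaction with vehicle and 100% = no enzyme background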", "conditions": "coupled enzyme assay; at 10 µM, hits give high values", "units": {"inhibition": "%"}}
{"smiles": "O=C1C2C3C=CC(C3)C2C(=O)N1c1cccc(N2C(=O)C3C4C=CC(C4)C3C2=O)n1", "note": "(configuration not stated)", "inhibition": 0}
{"smiles": "CC(=O)C1=C(N2CCCCC2)CCC1=O", "inhibition": 0}
{"smiles": "COc1ccccc1C(O)P(=O)(OC(C)C)c1ccc(N(C)C)cc1", "note": "(configuration not stated)", "inhibition": 0}
{"smiles": "CCOc1ncccc1C(=O)Nc1ccc(Cl)cc1", "inhibition": 2}
{"smiles": "O=C(CSc1nc(C2CCCCC2)n(-c2ccccc2)n1)NCCN1C(=O)CSC1=O", "inhibition": 6}
{"smiles": "CCSc1nc(O)c(C2OC(=O)c3c2ccc(OC)c3OC)c(=O)n1-c1ccccc1", "note": "(configuration not stated)", "inhibition": 0}
{"smiles": "COc1ccc(-n2ncc3c(N4CCC(C)CC4)ncnc32)cc1", "inhibition": 1}
{"smiles": "CC1CCCC(C)N1CCNC(=O)C1CCN(S(=O)(=O)N2CCCCC2)CC1", "note": "(configuration not stated)", "inhibition": 3}
{"smiles": "O=C(NCc1cccs1)C(Cc1ccccc1)NS(=O)(=O)c1cccs1", "note": "(configuration not stated)", "inhibition": 8}
{"smiles": "Cn1cccc1Cc1nnc(SCC(=O)Nc2ccccc2F)n1CCc1ccccc1", "inhibition": 0}
{"smiles": "CCOC(=O)c1sc2nc(SCC(=O)NCc3ccco3)n(Cc3ccccc3)c(=O)c2c1C", "inhibition": 0}
{"smiles": "O=C(NCc1cccs1)C1CC(c2ccccc2O)=NO1", "note": "(configuration not stated)", "inhibition": 5}
{"smiles": "CC(C)OC(=O)c1ccc(NC(=O)C2C3CC4OC(=O)C2C4C3)cc1", "note": "(configuration not stated)", "inhibition": 7}
{"smiles": "C=C(C)Cn1c(SCC)nc2ccccc2c1=O", "inhibition": 4}
{"smiles": "OC(CNCCc1ccccc1)c1ccccc1", "note": "(configuration not stated)", "inhibition": 2}
{"smiles": "CC(C)=CCSc1nnc(CCNC(=O)OC(C)(C)C)o1", "inhibition": 3}
{"smiles": "CCCc1cc(-n2ccnc2)n2c(nc3ccccc32)c1C#N", "inhibition": 0}
